Measured values: PubChem BioAssay
Calls of active or inactive are those of the source.

Legend:
[1] = binders of probe aFSTL3 on microarray, primary screen, stem cell growth factor project, biochemical, small-molecule microarray, fluorescence 635/667 (AID 1064); conditions: higher = more signal;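 further: measures binding of the biotinylated anti-FSTL3 antibody to printed compounds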
[2] = binders from COS7 lysate, DM2A8 probe, primary screen, torsin A project, cell lysate, small-molecule microarray, fluorescence 635/667 (AID 1065); conditions: higher = more signal, COS7 lysate expressing mutant human TOR1A
[3] = binders of probe aFGF2 on microarray, primary screen, stem cell growth factor project, biochemical, small-molecule microarray, fluorescence 635/667 (AID 1067); conditions: higher = more signal;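 further: measures binding of biotinylated aFGF2 protein to printed compounds on slides; z-score merges feature fluorescence and signal-to-noise across triplicate slides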
[4] = binders of probe aFGF10 on microarray, primary screen, stem cell growth factor project, biochemical, small-molecule microarray, fluorescence 635/667 (AID 1071); conditions: higher = more signal;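 further: score merges 667 nm spot intensity and signal to noise from triplicate slides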
[5] = target: Neurogenic locus notch homolog protein 2 (Homo sapiens) (UniProt Q04721); test: Notch2 binders on small-molecule microarrays, primary screen, biochemical, small-molecule microarray, 635 nm fluorescence, stem cell growth factors (AID 1073); conditions: Notch2 binding, higher = more signal
Chain of Neurogenic locus notch homolog protein 2 (Homo sapiens) (Q04721 whole entry, looked up, canonical isoform): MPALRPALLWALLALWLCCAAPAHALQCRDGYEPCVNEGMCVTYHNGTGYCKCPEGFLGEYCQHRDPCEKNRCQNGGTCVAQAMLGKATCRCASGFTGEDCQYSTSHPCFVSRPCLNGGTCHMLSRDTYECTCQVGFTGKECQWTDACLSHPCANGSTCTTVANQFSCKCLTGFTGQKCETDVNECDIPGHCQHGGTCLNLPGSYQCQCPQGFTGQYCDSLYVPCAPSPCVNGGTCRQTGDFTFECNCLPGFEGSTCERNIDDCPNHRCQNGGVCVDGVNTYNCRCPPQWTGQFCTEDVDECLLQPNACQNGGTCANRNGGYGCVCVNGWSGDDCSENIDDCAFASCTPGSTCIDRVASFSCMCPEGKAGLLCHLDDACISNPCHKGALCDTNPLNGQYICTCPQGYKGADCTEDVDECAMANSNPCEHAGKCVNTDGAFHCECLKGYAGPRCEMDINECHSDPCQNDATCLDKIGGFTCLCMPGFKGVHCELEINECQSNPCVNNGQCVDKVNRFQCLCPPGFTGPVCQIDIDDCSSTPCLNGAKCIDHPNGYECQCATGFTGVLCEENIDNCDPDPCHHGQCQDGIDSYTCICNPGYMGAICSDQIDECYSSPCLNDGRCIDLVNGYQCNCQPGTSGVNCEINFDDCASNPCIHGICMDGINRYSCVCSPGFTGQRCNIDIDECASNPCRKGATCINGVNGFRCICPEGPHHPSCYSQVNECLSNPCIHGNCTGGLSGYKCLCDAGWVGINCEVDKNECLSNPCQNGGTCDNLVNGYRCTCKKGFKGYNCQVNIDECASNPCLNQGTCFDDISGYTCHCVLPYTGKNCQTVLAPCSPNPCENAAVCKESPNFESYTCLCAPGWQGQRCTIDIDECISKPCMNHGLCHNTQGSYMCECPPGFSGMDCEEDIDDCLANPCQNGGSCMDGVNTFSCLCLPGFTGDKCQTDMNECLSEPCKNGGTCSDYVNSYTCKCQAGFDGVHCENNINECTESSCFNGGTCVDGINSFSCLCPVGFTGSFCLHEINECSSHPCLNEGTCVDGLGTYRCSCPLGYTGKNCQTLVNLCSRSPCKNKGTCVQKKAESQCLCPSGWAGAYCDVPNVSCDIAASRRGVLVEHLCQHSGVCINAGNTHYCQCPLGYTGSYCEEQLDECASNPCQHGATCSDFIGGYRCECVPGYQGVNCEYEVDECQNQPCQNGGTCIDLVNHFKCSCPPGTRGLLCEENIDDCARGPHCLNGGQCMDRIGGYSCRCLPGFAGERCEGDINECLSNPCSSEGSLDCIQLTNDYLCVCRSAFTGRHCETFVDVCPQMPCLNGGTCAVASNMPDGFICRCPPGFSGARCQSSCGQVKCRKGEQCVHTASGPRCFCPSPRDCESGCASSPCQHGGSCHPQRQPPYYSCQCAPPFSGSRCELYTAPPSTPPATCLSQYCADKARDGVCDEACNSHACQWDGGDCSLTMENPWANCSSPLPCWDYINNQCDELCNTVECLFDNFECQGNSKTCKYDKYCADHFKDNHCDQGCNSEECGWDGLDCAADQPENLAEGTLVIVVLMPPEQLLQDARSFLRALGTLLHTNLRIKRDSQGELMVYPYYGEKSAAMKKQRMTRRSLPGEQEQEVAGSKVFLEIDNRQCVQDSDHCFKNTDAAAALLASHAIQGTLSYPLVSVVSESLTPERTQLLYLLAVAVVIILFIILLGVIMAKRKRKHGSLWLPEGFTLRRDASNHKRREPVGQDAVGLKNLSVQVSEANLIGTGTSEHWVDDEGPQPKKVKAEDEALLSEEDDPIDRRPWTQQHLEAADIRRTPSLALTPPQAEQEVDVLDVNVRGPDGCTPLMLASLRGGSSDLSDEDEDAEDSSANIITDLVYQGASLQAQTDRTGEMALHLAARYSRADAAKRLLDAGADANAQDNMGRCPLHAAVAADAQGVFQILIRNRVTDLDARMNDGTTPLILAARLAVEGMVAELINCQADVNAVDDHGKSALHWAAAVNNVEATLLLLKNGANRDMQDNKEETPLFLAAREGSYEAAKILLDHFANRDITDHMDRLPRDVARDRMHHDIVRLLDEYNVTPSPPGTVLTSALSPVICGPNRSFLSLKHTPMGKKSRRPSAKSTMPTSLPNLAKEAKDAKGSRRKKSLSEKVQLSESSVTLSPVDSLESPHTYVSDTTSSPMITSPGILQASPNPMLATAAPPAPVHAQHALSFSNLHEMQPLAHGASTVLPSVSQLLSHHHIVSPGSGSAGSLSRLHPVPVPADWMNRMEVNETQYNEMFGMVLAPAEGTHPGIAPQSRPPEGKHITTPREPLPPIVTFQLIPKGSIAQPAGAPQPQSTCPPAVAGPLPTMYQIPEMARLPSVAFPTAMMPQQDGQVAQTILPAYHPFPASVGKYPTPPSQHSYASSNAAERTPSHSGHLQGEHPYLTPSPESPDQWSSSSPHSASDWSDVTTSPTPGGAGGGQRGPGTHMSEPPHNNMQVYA

[6] = target: Pro-neuregulin-1, membrane-bound isoform (Homo sapiens) (UniProt Q02297); test: NRG1 binders on small-molecule microarrays, primary screen, psychiatric disease protein project, biochemical, small-molecule microarray, fluorescence 635/667 (AID 1075); conditions: NRG1 binding, 635 nm fluorescence, higher = more signal;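 further: score combines 667 nm spot fluorescence with signal to noise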
Chain of Pro-neuregulin-1, membrane-bound isoform (Homo sapiens) (Q02297 whole entry, looked up, the tested form may be a part, canonical isoform): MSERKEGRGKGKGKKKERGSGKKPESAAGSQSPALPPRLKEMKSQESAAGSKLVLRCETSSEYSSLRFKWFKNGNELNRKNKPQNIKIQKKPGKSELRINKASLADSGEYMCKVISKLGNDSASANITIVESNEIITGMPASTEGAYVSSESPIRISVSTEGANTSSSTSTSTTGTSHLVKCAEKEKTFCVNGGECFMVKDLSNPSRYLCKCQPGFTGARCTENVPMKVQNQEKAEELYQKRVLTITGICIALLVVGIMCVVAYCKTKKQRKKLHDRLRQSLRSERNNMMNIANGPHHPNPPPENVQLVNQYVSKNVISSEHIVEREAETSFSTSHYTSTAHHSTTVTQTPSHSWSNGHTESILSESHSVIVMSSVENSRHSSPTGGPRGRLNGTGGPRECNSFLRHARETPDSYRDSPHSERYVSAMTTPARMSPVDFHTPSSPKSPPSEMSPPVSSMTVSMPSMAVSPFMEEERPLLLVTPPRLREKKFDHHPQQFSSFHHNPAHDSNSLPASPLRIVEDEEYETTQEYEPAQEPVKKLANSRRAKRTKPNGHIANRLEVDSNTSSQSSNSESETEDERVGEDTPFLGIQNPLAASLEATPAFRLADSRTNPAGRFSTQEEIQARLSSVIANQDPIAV

[7] = test system: Neuregulin-1 EGF-like domain; test: binders of neuregulin-1 EGF-like domain, primary screen, biochemical, small-molecule microarray, 635 nm fluorescence (AID 1081); conditions: small-molecule microarray binding, higher = more signal;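 further: binding of the protein to compounds printed on small-molecule microarray slides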
[8] = FRG1 promoter luciferase signal modulators, primary screen, FRG1 inhibition for FSHD, cell-based, C2C12 myotubes, firefly/Renilla luciferase, luminescence (AID 1084); conditions: higher = more signal, called active from +8 up or from −8 down
[9] = binders of probe aFST on microarray, primary screen, stem cell growth factor project, biochemical, small-molecule microarray, fluorescence 635/667 (AID 1086); conditions: higher = more signal;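 further: score merges 667 nm fluorescence with signal-to-noise of each printed compound spot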
[10] = binders of probe aHhip on microarray, primary screen, stem cell growth factor project, biochemical, small-molecule microarray, fluorescence 635/667 (AID 1087); conditions: higher = more signal;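 further: score merges spot fluorescence at 667nm with spot signal to noise ratio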

Row | Structure (SMILES) | composite z-score [1] | composite z-score [2] | composite z-score [3] | composite z-score [4] | composite z-score [5] | composite z-score [6] | composite z-score [7] | z-score [8] | composite z-score [9] | composite z-score [10]
1 | O=C1c2ccccc2[C@](Cc2ccccc2I)(C(=O)NCC(F)(F)F)[C@H](c2ccc(CO)cc2)N1Cc1ccccc1Cl | -0.266 | 0.0347 | 0.0069 | 0.106 | 0.95 | 1.74 | 1.28 | -1.05 (inactive) | 0.748 | 0.0373
2 | CCOC(=O)C[C@H]1[C@H](OC(=O)c2ccc(C(=O)c3ccccc3)cc2)[C@@H](NC(=O)c2ccc3ccccc3c2)c2cc(OCCCO)ccc2N1C(=O)Cc1ccc(OC)cc1 | -0.242 | 0.151 | -0.146 | 0.66 | 0.361 | 0.401 | 0.107 | -0.314 (inactive) | 0.441 | -0.0645
3 | CCC(CC)C(O)C1C=CC2C(=O)NC(=O)C2N1Nc1ccc(Cl)cc1Cl (stereo not given) | 0.494 | 0.318 | 0.133 | 0.309 | 1.42 | 0.971 | 1.08 | -1.71 (inactive) | 0.812 | 0.0749
4 | COc1ccc(/C=C/C=O)cc1 | -0.0583 | 0.144 | -0.0982 | 0.19 | 0.173 | -0.802 | -0.562 | 0.599 (inactive) | 0.0803 | 0.0975
5 | COC(=O)[C@@]1(Cc2ccc(F)cc2)[C@H]2c3cc(C(=O)N4CCCC4)n(CCCNc4ncc(C(F)(F)F)cc4Cl)c3C[C@H]2CN1C(=O)c1ccccc1 | 0.785 | -0.245 | 0.222 | 0.564 | 1.66 | 1.73 | 1.3 | 0.506 (inactive) | 0.977 | 0.449
6 | CCN(CC)c1ccc(N2CC=CC34O[C@@H]5C=CCCOC(=O)C5[C@H]3C(=O)N(CCCCCCO)[C@@H]4C2=O)cc1 (stereo not given in full) | -0.16 | 0.345 | -0.16 | -0.286 | -0.439 | -0.173 | 1.6 | -0.959 (inactive) | -0.581 | -0.249
7 | C[N+](C)(C)CCCCNC(=O)[C@H]1C[C@H]2C(=O)N3CCC[C@H]3C(=O)N2[C@H]1c1cccc(OCCO)c1 | 0.397 | 0.442 | -0.154 | -0.194 | -0.568 | -0.235 | 0.807 | 2.19 (inactive) | 0.412 | 0.0053
8 | NC(=O)NCC#Cc1ccc2c(c1)[C@]1(C(=O)N2)[C@H](c2ccccc2OCCO)N2[C@H](c3ccccc3)[C@H](c3ccccc3)OC(=O)[C@H]2[C@@H]1C(=O)Nc1nc2ccccc2s1 | -0.108 | -0.354 | -0.016 | 0.268 | 0.295 | 0.756 | 0.176 | 0.169 (inactive) | 0.617 | -0.0296
9 | CC(C)NC(=O)[C@@]1(c2ccc([N+](=O)[O-])cc2)CC(=O)N(C2CCCCC2)[C@@H]1c1ccc(CO)cc1I | 1.12 | 0.586 | -0.0548 | -0.0891 | -0.0016 | 0.662 | 1.12 | 0.286 (inactive) | 0.178 | 0.426
10 | COCCOC(=O)N1C(=O)[C@@]2(c3cc(C#CC4(O)CCCCCC4)ccc31)[C@H](c1ccccc1OCCO)N1[C@H](c3ccccc3)[C@H](c3ccccc3)OC(=O)[C@H]1[C@@H]2C(=O)N1CCN(c2ncccn2)CC1 | -0.383 | 0.604 | -0.0425 | 0.801 | 1.08 | 1.15 | 1.26 | -0.422 (inactive) | 0.484 | -0.134
11 | Cc1ccc([C@@H]2C[C@@H](Sc3ccccc3)[C@H](C(=O)O)CN2S(=O)(=O)c2ccc(C)cc2)cc1 | -0.0057 | 0.414 | 0.0512 | 0.983 | 1.59 | 1.57 | 1.35 | -3.65 (inactive) | 0.936 | 0.0373
12 | C=C(COC)/C(=C/C[C@H](OC(C)=O)c1ccc(CO)o1)c1cc(C(=O)OC)ccc1OC | -0.113 | 0.183 | -0.129 | 0.779 | -0.925 | 0.0136 | 0.7 | 0.0728 (inactive) | -0.0787 | 0.0749
13 | CO[C@H]1O[C@H](CO)[C@@H](OC(=O)Nc2ccccc2)[C@H](OC(=O)Nc2ccccc2)[C@@H]1OC(=O)Nc1ccccc1 | -0.29 | 0.692 | 0.205 | 0.784 | 1.3 | 1.45 | 1.37 | 1.89 (inactive) | 1.05 | -0.546
14 | O=C1C[C@]2(c3ccc([N+](=O)[O-])cc3)C(=O)N(CC(F)(F)F)c3cc(CO)ccc3[C@H]2N1C1CCCCC1 | 0.342 | -0.819 | -0.148 | -0.91 | -0.488 | -0.722 | -1.5 | 0.0655 (inactive) | -0.167 | -0.226
15 | COC(=O)C(CC#Cc1ccc2c(c1)[C@]1(C(=O)N2)[C@H](c2ccc(OCCO)cc2)N2[C@H](c3ccccc3)[C@H](c3ccccc3)OC(=O)[C@H]2[C@@H]1C(=O)Nc1nc2ccccc2s1)C(=O)OC | -0.319 | -0.164 | 0.0519 | 0.465 | 1.03 | 1.36 | 1.19 | 2.62 (inactive) | 0.582 | 0.0156
16 | CCCC[C@H]1OB(O)C[C@H]2C1=C(COC)Cn1c(=O)n(-c3ccccc3)c(=O)n12 | -0.516 | 0.107 | -0.157 | 0.392 | 0.325 | -0.19 | 0.484 | 0.103 (inactive) | 0.199 | -0.236
17 | [N-]=[N+]=NCc1ccccc1C[C@]1(C(N)=O)COC(c2ccc(OCCCO)cc2)=N1 | 0.293 | 2.02 | -0.0805 | -0.101 | 0.63 | 1.59 | 1.03 | -1.41 (inactive) | 0.847 | 0.154

Row | Structure (SMILES) | composite z-score [1] | composite z-score [2] | composite z-score [3] | composite z-score [4] | composite z-score [5] | composite z-score [6] | composite z-score [7] | z-score [8] | composite z-score [9] | composite z-score [10]
18 | C=C[C@H](OC)[C@@H](OC(=O)Nc1ccc(OC)cc1)c1ccc(O)c(F)c1 | 0.348 | 0.242 | -0.175 | -0.827 | -1.31 | 1.11 | 0.804 | 2.95 (inactive) | -0.922 | -0.0994
19 | COCCCNC(=O)[C@@]1(C)c2ccccc2C(=O)N(C(C)C)[C@H]1c1ccc(CO)cc1 | -0.427 | 0.512 | -0.0996 | -0.0442 | 0.552 | 0.302 | 1.48 | 0.214 (inactive) | 0.114 | 0.0201
20 | COCC(=C=CC[C@@H](O)c1cccc(OCCO)c1)C[C@@H](O)c1ccccn1 | -0.19 | 0.0883 | -0.0707 | 0.338 | -0.17 | 1.11 | 1.3 | 0.93 (inactive) | -0.27 | 0.176
21 | COc1ccccc1CN1C(=O)c2ccccc2[C@@H](C(=O)NC2CC2)[C@@H]1c1ccc(CO)cc1 | 0.11 | 0.293 | 0.0233 | 0.986 | 1.48 | 1.12 | 1.29 | -3.17 (inactive) | 0.592 | 0.075
22 | O[C@@H](Cc1ccccc1)[C@H]1C2C=CCCC=C2CN1Cc1cccc(Cl)c1 (stereo not given in full) | -0.328 | -0.0571 | -0.0075 | 0.617 | 0.944 | 0.898 | 1.19 | -1.45 (inactive) | 0.61 | -0.214
23 | O=C(OCc1ccccc1)C1=CCC2c3[nH]c4ccccc4c3C(=O)C1N2S(=O)(=O)c1ccccc1[N+](=O)[O-] (stereo not given) | -0.154 | -0.0749 | 0.105 | 0.982 | 1.7 | 1.65 | 1.19 | -4.32 (inactive) | 0.627 | 0.0759
24 | Cc1ccc(S[C@]2(C(=O)NCCCN(C)C)CC(=O)N(Cc3cc(C(F)(F)F)cc(C(F)(F)F)c3)[C@@H]2c2ccc(CO)cc2)cc1 | -0.16 | -0.594 | -0.159 | -0.145 | -1.28 | 0.494 | -0.624 | 0.318 (inactive) | -0.482 | -0.0645
25 | COc1cc2c(cc1OC)CN(C(=O)[C@H]1[C@@H]3C(=O)O[C@@H](c4ccccc4)[C@@H](c4ccccc4)N3[C@@H](c3ccc(O)cc3)[C@]13C(=O)Nc1ccccc13)CC2 | 0.418 | 0.814 | -0.0282 | 0.681 | -0.0554 | 1.41 | 1.38 | -1.09 (inactive) | -0.0422 | 0.0129
26 | C=CCNC(=O)[C@@H]1[C@H]2C(=O)O[C@H](c3ccccc3)[C@H](c3ccccc3)N2[C@H](c2ccccc2OCCO)[C@@]12C(=O)N(C(=O)OCCOC)c1ccccc12 | 0.599 | 0.603 | -0.107 | 0.73 | 1.32 | 0.848 | 1.29 | -0.0386 (inactive) | 0.562 | 0.621
27 | COC(=O)C[C@H]1O[C@]2(C(=O)N(C)c3ccccc32)[C@@H](C)[C@@H]1[Si](C)(C)F | -0.54 | 0.109 | -0.131 | 0.626 | 0.423 | -0.133 | 0.346 | -1.35 (inactive) | -0.0253 | 0.141
28 | Cc1ccc(S[C@]2(C(=O)NCCCN(C)C)CC(=O)N(Cc3ccccc3C(F)(F)F)[C@@H]2c2ccc(CO)cc2)cc1 | 0.678 | -0.554 | -0.138 | -0.572 | -1.37 | 0.907 | -1.08 | -1.31 (inactive) | 0.0539 | -0.0994
29 | O=C1C[C@@](C(=O)NCC(F)(F)F)(c2ccc([N+](=O)[O-])cc2)[C@@H](c2ccc(CO)cc2I)N1C1CCCCC1 | -0.0205 | 0.95 | -0.0257 | 0.19 | 1.46 | 0.811 | 1.24 | 0.467 (inactive) | 0.414 | -0.0994
30 | COc1cc2c(cc1O)C(C1CC1)N(Cc1sc3ccccc3c1Cl)CC2 (stereo not given) | 0.0766 | 0.602 | -0.135 | 0.0173 | 0.182 | -0.214 | 1.23 | 0.566 (inactive) | -0.145 | -0.0994
31 | CC(=O)NCCCC[C@@H]1NC(=O)[C@H]2C[C@@H](C(=O)NCCCCCCNC(=O)CS)[C@@H](c3ccc(O)cc3)N2C1=O | 0.993 | 1.42 | -0.0049 | 0.545 | -0.721 | 0.824 | 1.47 | 0.659 (inactive) | -0.555 | -0.108
32 | [N-]=[N+]=Nc1ccccc1[C@H]1OC(c2ccc(OCCCO)cc2)=N[C@@]1(CCS(=O)(=O)c1ccccc1)C(N)=O | 1.5 | 0.449 | 0.0797 | 1.07 | 0.742 | 0.9 | 1.34 | 3.44 (inactive) | 1.04 | 0.111
33 | CN(C)CCCC[C@@H]1NC(=O)[C@@H]2C[C@H](C(=O)NCCCCCCN)[C@H](c3cccc(OCCO)c3)N2C1=O | 1.58 | 2.15 | 0.044 | 0.973 | 1.57 | 2.24 | 1.42 | 0.0194 (inactive) | 0.88 | -0.103
